This passage reports Potency results from PubChem BioAssay (Tox21).

Records with an inconclusive call do not appear. A call without a number means that no potency is given here. Calls of active or inactive are those of the source. Calls follow the shape of the full dose curve.
Potency is read from the fitted curve at half-maximal effect.

Chain of 5-hydroxytryptamine receptor 2A (Homo sapiens) (P28223 whole entry, looked up): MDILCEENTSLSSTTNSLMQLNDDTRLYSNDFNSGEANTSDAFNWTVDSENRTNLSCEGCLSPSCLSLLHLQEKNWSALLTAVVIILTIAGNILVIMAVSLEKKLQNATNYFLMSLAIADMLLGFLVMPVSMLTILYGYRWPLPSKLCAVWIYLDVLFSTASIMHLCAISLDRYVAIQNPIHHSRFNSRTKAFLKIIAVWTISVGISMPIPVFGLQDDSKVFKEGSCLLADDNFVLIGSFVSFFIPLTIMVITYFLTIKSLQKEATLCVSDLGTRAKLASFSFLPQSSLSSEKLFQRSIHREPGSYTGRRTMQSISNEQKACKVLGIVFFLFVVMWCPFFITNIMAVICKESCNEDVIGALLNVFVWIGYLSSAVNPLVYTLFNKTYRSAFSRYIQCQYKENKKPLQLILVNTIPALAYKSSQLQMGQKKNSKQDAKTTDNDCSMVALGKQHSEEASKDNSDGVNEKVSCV

The target in this assay is 5-hydroxytryptamine receptor 2A (Homo sapiens) (UniProt P28223). Description: 5-hydroxytryptamine receptor 2A (HTR2A) small molecule antagonists, cell-based qHTS assay (AID 1963586). Also: nearly all actives have a fitted effect of over 45% in size. Conditions: HTR2A-CHO cells, DOI-induced calcium flux, fluorescence; series mostly up to 61.5 µM. From the text:
National Center for Advancing Translational Sciences [NCATS]
Division of Preclinical Innovation [DPI]
U.S. Environmental Protection Agency [EPA]
National Institutes of Environmental Health Sciences [NIEHS]
National Toxicology Program [NTP]
U.S. Food and Drug Administration [FDA]
The HTR2A receptor is a subtype of the 5-HT2 receptor that belongs to the serotonin receptor family and is a G protein-coupled receptor (GPCR). The HTR2A-CHO cell line stably expressing human 5-hydroxytryptamine receptor 2A (HTR2A) can be used for screening antagonists of interactions between 5-HT2 and its ligands. The HTR2A-CHO calcium flux assay is a homogeneous fluorescence-based assay for detecting the intracellular calcium level using FDSS kinetic plate reader system.
Tox21 Assay Protocol Summary:
HTR2A-CHO cells were dispensed at 2000 cells/3uL/well in 1536-well black-clear bottom plates using a Multidrop Dispenser. After the assay plates were incubated at a 37 C/5% CO2 incubator for 18 h, 3 uL of Dye Loading Buffer was transferred to the assay plate by a Flying Reagent Dispenser. The assay plates were incubated at 37 C for 1h. For antagonist mode, 23 nL of compounds dissolved in DMSO, positive controls or DMSO only was transferred to the assay plate by a pin tool. After 5 min incubation at room temperature, 1.5 uL of 4-Iodo-2,5-dimethoxy-alpha-methylbenzeneethanamine hydrochloride (DOI) at 4nM was added to each well. The fluorescence intensity in the plates was measured using FDSS 7000EX kinetic plate reader for 3 min at 1 sec intervals.
On to `CC(=O)c1cnccn1`, for which the Potency entry was “inactive”. Take `C=CN1CCCCCC1=O`: the Potency result is “inactive”. With `Cc1c(C)c2c(c(C)c1OC(=O)CCC(=O)OCCO)CC[C@@](C)(CCC[C@H](C)CCC[C@H](C)CCCC(C)C)O2` the entry was “inactive”; with `N#Cc1ccc(C(=O)O)cc1`, “inactive”; with `CCOc1cc([N+](=O)[O-])c(OCC)cc1N1CCOCC1`, “inactive”. With `COC(=O)CS`, the Potency entry is “inactive”. With `CCCCCCCCCOC(C)=O` the entry was “inactive”. As to `C/C=C/C=C/COC(=O)C(C)C`, the Potency entry was “inactive”.

Take `O=C(Nc1ccccc1)c1ccccc1O`: the Potency entry is “inactive”.

For `CCCCCCOC(=O)CCCCC`, the Potency result is “inactive”. With `CC(C)C(O)C(C)(C)CO` (stereo not given) the entry was “inactive”. For `Cn1c(=O)cc(Oc2ccc(F)cc2F)c2cnc(NCC(C)(C)O)nc21` the value was “inactive”.

`CC(=O)OC1CCCCC1C(C)(C)C` (stereo not given): the Potency result was “inactive”. As for `Cc1ccc2sc3cccc(C)c3c2c1`, the Potency entry is “inactive”. On to `CCOC(=O)Cc1cccc2ccccc12`, for which the Potency entry was “inactive”. With `CCCCCc1ccc(Cl)cc1` the entry was “inactive”; with `O=C1CC2(CCCC2)CC(=O)N1`, “inactive”. For `CCCCCc1ccc(N)cc1` the value was “inactive”; for `CCCCCCc1ccc(N)cc1`, “inactive”; for `CCCCCCCCCCCCCCC1CO1` (stereo not given), “inactive”.

On to `NC(=O)C(=O)N/N=C/c1ccc([N+](=O)[O-])o1`, for which the Potency entry is “inactive”. With `CCCCOCCOC(=O)COc1ccc(Cl)cc1Cl` the entry was “inactive”. Turning to `FC(F)OC(Cl)C(F)(F)F` (stereo not given), the Potency result is “inactive”. With `O=C(O)CCCc1ccccc1` the entry was “inactive”. In the case of `CCNC(=O)C1CC(C)CCC1C(C)C` (stereo not given), the Potency entry was “inactive”. For `SC1CCCCC1` the value was “inactive”; for `CCOC(=O)C1=NOC(c2ccccc2)(c2ccccc2)C1`, “inactive”. With `N=C1C=CC(=C(c2ccc(N)cc2)c2ccc(N)cc2)C=C1` the figure was 8.4 µM (active); with `O=C(O)CCC(=O)OC[C@@H](NC(=O)C(Cl)Cl)[C@H](O)c1ccc([N+](=O)[O-])cc1`, “inactive”. For `CNCc1ccccc1` the value was “inactive”; for `CCCCCCOC(=O)CCC`, “inactive”; for `CCN(CC)CCSC(=O)C(c1ccccc1)c1ccccc1`, 1.45 µM (active). With `Nc1ccc(C(=O)NCC(=O)O)cc1`, the Potency entry was “inactive”. For `c1ccc(CCNc2nc(-c3ccccc3)cs2)cc1` the value was “inactive”; for `CC(C)(O)c1ccccc1`, “inactive”. With `CC(C)OC(=O)C(C(=O)OC(C)C)=C1SC=CS1` the entry was “inactive”. With `O=C(O)c1cc(N=Nc2ccc([N+](=O)[O-])cc2)ccc1O` the entry was “inactive”; with `C=C(C)C(=O)OCCN(C)C`, “inactive”. For the compound `CCOC(=O)CC`, the Potency entry was “inactive”.

As to `CN1CCN(C2=Nc3ccccc3Sc3ccc(Cl)cc32)CC1`, the Potency is 0.0818 µM (active).
